Six1-Eya2 inh: blocks human Six1 binding to Eya2; 360,000 compounds, 0.56% hits; AlphaScreen GST-Six1/His-Eya2 binding, biochemical; stronger effect = lower value; Q15475+O00167; activity change, % (concentration not given with the values); in the data active = activity change below about -65%; inconclusive = mostly about -30% to -63%
Target sequence (O00167 whole entry, looked up): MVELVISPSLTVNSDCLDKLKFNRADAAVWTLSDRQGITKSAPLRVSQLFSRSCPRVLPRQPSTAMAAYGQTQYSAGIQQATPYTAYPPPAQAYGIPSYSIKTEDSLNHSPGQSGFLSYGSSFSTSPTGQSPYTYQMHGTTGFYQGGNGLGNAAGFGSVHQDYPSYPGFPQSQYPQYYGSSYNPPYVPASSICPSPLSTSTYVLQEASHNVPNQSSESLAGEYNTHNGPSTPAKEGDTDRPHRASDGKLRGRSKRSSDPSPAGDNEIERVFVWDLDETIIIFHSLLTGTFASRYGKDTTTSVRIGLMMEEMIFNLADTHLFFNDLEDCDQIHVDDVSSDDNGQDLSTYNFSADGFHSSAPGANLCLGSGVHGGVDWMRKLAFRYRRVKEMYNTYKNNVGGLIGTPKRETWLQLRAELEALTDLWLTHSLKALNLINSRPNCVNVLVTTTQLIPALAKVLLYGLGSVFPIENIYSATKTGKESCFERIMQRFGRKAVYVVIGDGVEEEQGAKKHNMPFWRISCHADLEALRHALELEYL
Target sequence (Q15475 whole entry, looked up): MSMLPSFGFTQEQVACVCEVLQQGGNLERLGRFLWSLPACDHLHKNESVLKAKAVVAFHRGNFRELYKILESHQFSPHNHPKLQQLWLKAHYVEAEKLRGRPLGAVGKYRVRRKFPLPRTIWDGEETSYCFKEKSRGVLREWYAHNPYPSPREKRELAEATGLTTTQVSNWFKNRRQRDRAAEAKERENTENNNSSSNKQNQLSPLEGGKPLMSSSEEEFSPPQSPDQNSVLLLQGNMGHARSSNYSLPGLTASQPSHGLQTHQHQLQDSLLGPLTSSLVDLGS
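Six1/Eya2 binding was read as AlphaScreen signal after compounds were pinned into GST-Six1 plus His-tagged Eya2 (5X stock 250/500 nM) in pH 8.0 Tris/NaCl/TCEP buffer, beads added, then incubated 1 h, 37 C, dark.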
RORgamma inh: inhibitors of mouse ROR gamma transcriptional activity; P51450; Potency, µM (series often up to 53.6 µM), most hits filed as inhibitors; Drosophila S2 Gal4-RORgamma UAS-luciferase reporter, 20 h; 310,000 compounds, 5.4% hits; note: nearly all actives have a fitted effect of over 60% in size
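Stably transfected Drosophila Schneider cells are the test system, with ROR gamma fused to Gal4 and luciferase under UAS control; luminescence is read after 20 hr of 700 uM copper sulfate induction at ambient temperature.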
VP16 counter: Gal4-VP16 reporter inhibition counter-screen | Drosophila S2 Gal4-VP16 UAS-luciferase, luminescence, 20 h | Potency, µM (highest dose often 53.6 µM), most hits filed as inhibitors | 310,000 compounds, 3.5% hits;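 note: Gal4-VP16 expression switched on by copper sulfate through the metallothionein promoter; nearly all actives have a fitted effect of over 50% in size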
CBFb-RUNX1 inh: blocks binding between human CBF-beta and RUNX1; AlphaScreen CBFb-His/RUNX1-biotin binding, biochemical; Potency, µM (titrated, usually from 59.8 µM), usual class: inhibitors; Q01196+Q13951; AID 1477; 230,000 tested, under 10 active
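Proteins preincubated together for 20 min at RT before compound addition; 15 min later, nickel and streptavidin beads were added and left 90 min prior to AlphaScreen measurement.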
CtBP-E1A blk: inhibitors of CtBP/E1A interaction; 340,000 compounds, 0.49% hits; AlphaScreen GST-E1A/His-CtBP binding, 1536-well; stronger effect = lower value; AID 651724; activity change, % (test concentration not listed); in the data active = activity change below about -65%; inconclusive = mostly about -30% to -63%
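Steps: dispense buffer (Tris pH 8.0, NaCl 300 mM, TCEP 1 mM, BSA, Tween 20); add 5X protein mix (GST-E1A, His-CtBP, 125 nM each); pin 23 nL compound; 2 h at 37 °C, dark; add 5X beads (50 ug/mL); 1 h; read.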
MBNL1-CUG inh: MBNL1-poly(CUG) RNA binding inhibition; Q9NR56; TR-FRET MBNL1-His/biotin-(CUG)12 binding, 665/545 ratio; Potency, µM (highest dose often 57.5 µM), actives largely listed as inhibitors; 280,000 compounds, 0.036% hits; AID 2675; active = well fitted inhibition curve with a large enough effect in the signal ratio, with a control signal flat, not every such curve was filed as active; inconclusive = small, poorly fitted or top-dose-only effect, or effect the other way, or a change in a side signal; inactive = no such curve, though single readings can be large or run the other way; the % refers to the signal ratio
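Compound titration spanned 92 nM–58 uM against the MBNL1-His/biotin-(CUG)12 complex. After 60 min at room temperature with 5 nM streptavidin-XL665 and 0.055 ng/ul terbium anti-His, ratiometric 665/545 nm emission (Ex 340 nm) normalized to controls.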
A number is an active result; – = inactive; ? = inconclusive; · = no result shown; [ ] = remark or other dose. This is a sample that favours compounds with a hit; in the whole collection about 5.5% have one here. Unless noted, calls come from the whole dose curve; as a rule, active = well fitted curve in the direction sought with a large enough effect; inconclusive = small, poorly fitted or top-dose-only effect, or another doubt; inactive = no such curve, though single readings can be large; an effect the other way counts as inactive or inconclusive.

SMILES	Six1-Eya2 inh	RORgamma inh	VP16 counter	CBFb-RUNX1 inh	CtBP-E1A blk	MBNL1-CUG inh
C=CCSc1n[nH]c(-c2ccc(OCCCC)cc2)n1	–	8.9µM	8.9µM	–	–	–
C[C@H]1COc2cc(N3CCC[C@@H]3CO)ccc2S(=O)(=O)N1	–	·	·	·	–	·
CC(C)C(=O)Nc1ccccc1-c1nc2ccccc2[nH]c1=O	–	·	·	·	·	?
O=C(O)CSCC(=O)Nc1ccc(C2CCCCC2)cc1	–	2.2µM	3.2µM	–	–	–
O=C(N/N=C/C=C\c1ccco1)c1cccnc1	–	13µM	?	–	–	?
COc1ccc(-c2cc(-c3ccccc3)n[nH]2)c(O)c1	–	4µM	–[10 µM]	–	–	–
CCc1c(C)sc(NC(=O)c2ccco2)c1C#N	–	·	·	·	–	–
Cc1cc(OCCCN2CCC(C(O)(c3ccccc3)c3ccccc3)CC2)ccc1Br	–	·	·	·	–	·
Cc1cccc(N(Cc2cc(=O)[nH]c3ccccc23)C(=O)CCl)c1	–	18µM	?	·	·	–
O=C(CNC(=O)C1COc2ccccc2O1)N/N=C\c1cccc(O)c1 (stereo unspecified)	–	–	–	–	–	·
O=C(CSc1nnc(-c2ccc3c(c2)OCO3)o1)Nc1ncc(C(F)(F)F)cc1Cl	–	3.98µM	?	–	–	–
O=C(C=Cc1ccccc1O)c1ccccc1O	–	·	·	·	–	·
O=c1c2cc(Br)ccc2[nH]c(=S)n1Cc1ccccc1	–	2.5µM	3.5µM	·	–	–
COc1ccc(C2=NNC(c3cc(Cl)cc4c3OCOC4)C2)c(O)c1 (stereo unspecified)	·	–	–	–	·	–
CC(=O)N1CCN(CCS(=O)(=O)c2ccc(Br)cc2)CC1	–	·	·	·	–	·
COc1cc(/C=N/O)ccc1Oc1cnccn1	–	–	–	·	–	–
COc1ccc2c(c1O)C(=O)c1ccccc1C2=O	·	–	–	–	·	?
COC(=O)CC(NC(=O)c1ccc(C)cc1)c1ccc2c(c1)OCO2 (stereo unspecified)	–	–	–	–	–	–
Cc1ccc(Nc2cc(C)c3ccc(O)cc3n2)cc1C	–	–	?	–	–	–
C/C(=N\NC(=O)c1cc2ccccc2cc1O)c1ccccn1	–	0.2µM	0.13µM	·	–	–
CCOC(=O)C(C)Sc1nnc(NC(=O)c2ccc3c(c2)OCO3)s1 (stereo unspecified)	–	10µM	–	–	–	–
CC1CCN(C(=O)Cn2nnc(-c3ccc([N+](=O)[O-])cc3)n2)CC1	–	?	–	·	–	?
CC(C)(C)N=Cc1c(O)ccc2oc3c(c12)CCCC3	–	–	–	·	–	–
O=C(Nc1ccccc1)OC1CC2CC1C1CCCC21 (stereo unspecified)	–	?	?	–	–	–
O=C1NC(=O)C([N+](=O)[O-])=C(O)C1=O	–	·	·	·	–	·
SMILES	Six1-Eya2 inh	RORgamma inh	VP16 counter	CBFb-RUNX1 inh	CtBP-E1A blk	MBNL1-CUG inh
O=C(NC(=S)NC(=O)c1ccccc1F)c1ccccc1F	–	?	5.6µM	–	–	–
O=C(CCC(=O)OCC(=O)c1ccc(-c2ccccc2)cc1)Nc1cccc(Cl)c1	–	7.1µM	13µM	–	–	–
O=C1C(=O)c2ccccc2C([O-])=C1[n+]1ccccc1	–	–	–	–	–	?
CN1/C(=C/C(=O)COC(=O)CN2C(=O)C3CC=CCC3C2=O)C(C)(C)c2ccccc21 (stereo unspecified)	–	·	·	·	–	·
CC(NC(=S)Nc1ccc(Cl)cc1Cl)C(c1cccs1)N1CCCC1 (stereo unspecified)	–	11µM	?	–	–	–
CC(C)OCC(O)CCc1n[nH]c(=S)n1-c1ccccc1 (stereo unspecified)	–	–	–	–	–	·
COc1ccccc1CN1CC2(CCN(C(=O)c3ccncc3)CC2)C1	·	–	–	·	·	·
Oc1ccc(Cl)cc1C1=NNC(c2cc(Br)cc3c2OCOC3)C1 (stereo unspecified)	–	7.9µM	?	–	–	–
Cc1cc(O)c(NC(=S)NC(=O)c2ccc(-c3ccc(Cl)cc3)o2)cc1C	–	3.16µM	5.01µM	–	–	–
COc1ccc(S(=O)(=O)c2cnc3ccccc3n2)cc1	–	11µM	?	–	–	·
C=CCn1c(SCC(=O)Nc2ccc3c(c2)OCO3)nnc1-c1ccccc1	–	–	–	–	–	–
CSc1nc(O)c(C(c2ccc(F)cc2)c2c(O)nc(SC)[nH]c2=O)c(=O)[nH]1	–	·	·	·	–	·
CCOc1ccccc1C(=O)NCC(=O)NCC(C)(C)N1CCOCC1	–	·	·	·	–	·
COc1ccccc1NC(=O)c1csc2c1CCCC2	–	–	–	–	–	–
FC(F)Oc1ccc(NC(=S)NCc2cccnc2)cc1	–	–	–	–	–	–
O=C1C(Cl)=C(NC2CCc3ccccc32)C(=O)c2ncccc21 (stereo unspecified)	·	4.5µM	4.5µM	?	·	·
COc1cc(C=C2CCCC(=Cc3ccc(OCC4CO4)c(OC)c3)C2=O)ccc1OCC1CO1 (stereo unspecified)	–	·	·	·	–	·
S=C(Nc1ccccc1)N1CCc2ccccc21	–	11.2µM	15.8µM	·	·	–
NS(=O)(=O)c1ccc(CCNc2ncnc3sccc23)cc1	–	?	4µM	–	–	–
COc1ccc(C2=N[C@H](c3ccccc3)CO2)cc1	·	16µM	–	–	·	·
CC1(C)NC(=O)N(CC(=O)N2CCN(c3ccc([N+](=O)[O-])cc3)CC2)C1=O	–	·	·	·	–	·
O=C(OCC(=O)c1ccc(Cl)s1)c1cnccn1	–	–	–	·	–	–
CCOC(=O)N1CCC(N(CCN(C)C)C(=S)Nc2cc(Cl)cc(Cl)c2)CC1	–	10µM	?	–	–	–
CC(C)N(Cc1nc(-c2ccc(Cl)cc2)no1)Cc1nccn1C	–	5.01µM	?	–	–	–
Cc1ccccc1N(CC(=O)NC1CCCCC1)C(=O)CCC(=O)Nc1nccs1	–	–	–	·	–	–
SMILES	Six1-Eya2 inh	RORgamma inh	VP16 counter	CBFb-RUNX1 inh	CtBP-E1A blk	MBNL1-CUG inh
COc1cccc(-c2nnc3sc(C4CCCCC4)nn23)c1	–	–	–	–	–	–
Cc1ccc2nc(C(Cl)(Cl)Cl)nc(N/N=C/c3ccc([N+](=O)[O-])cc3)c2c1	–	·	·	·	–	·
Cc1nnc(SCC(=O)c2c(N)n(C)c(=O)n(C)c2=O)[nH]c1=O	?	–	–	–	-73	–
O=c1ccc(N=Nc2ccccc2)ccc1O	?	?	3.55µM	·	?	?
CCCn1c(-c2ccc(F)cc2)nc2c(NCCN3CCSCC3)nc(C)nc21	·	–	–	–	·	·
COC(=O)C1=C(C)C(c2ccc(OC)cc2)NC(=S)N1 (stereo unspecified)	–	10µM	–	–	–	–
Cc1sc2ncnc(Sc3nnnn3-c3ccc(Cl)cc3)c2c1C	–	4µM	7.1µM	–	–	–
COc1ccc(N(CC(=O)Nc2cc(C)ccc2C)S(=O)(=O)c2c(C)[nH]c(=O)[nH]c2=O)cc1	–	–	–	·	–	–

Compound activity (PubChem)
